This is part of a sample that, as a whole, favours compounds with a hit. Of some 83,000 tested, about 20% had one in any assay.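 Growth was measured after 48 h exposure to one concentration of compound in 96-well plates. Values under 10 count as active.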 Values without a mark were called inactive. Active and inactive are the calls of the source.
The molecules below were run on UACC-62 melanoma (assay: NCI-60 one-dose screen, 48 h (100 = growth as untreated, 0 = no growth, -100 = all killed)). Conditions: 10 µM unless noted.
CC(C)(C)OC(=O)NC(CSCc1ccccc1)C(=O)ON1C(=O)CCC1=O (stereo not drawn) gave a growth of 112%.
Nc1cccc(Cl)c1N showed a growth of 108%.
C/C(=C\c1ccc(OCC(=O)O)c(Cl)c1Cl)[N+](=O)[O-] was tested, and the growth was 114%.
Molecule CCOC(=O)C1=C(C)NC(C)=C(C(=O)OCC)C1(C)C has a growth of 98.7%.
Work on N#C/C(=C1C=C/C(=N/O)C(Cl)=C/1)c1ccc(Cl)cc1 yielded a growth of 58.3%.
For CCC(C)/C(=C\C#N)NCCCN/C(=C/C#N)C(C)CC (stereo not drawn), the growth was 104%.
Cn1ncc2c(Sc3ccc(Cl)cc3)ncnc21 gave a growth of 87.9%.
O=C(CSC1CCc2ccccc21)N/N=C/c1ccccc1O (stereo not drawn) showed a growth of 36.4%.
In the case of CC1(c2ccc(Cl)cc2)OC(=O)CC(=O)O1, the growth is reported as 102%.
In the case of O=C1C(Cl)=C(Nc2ccccn2)C(=O)c2ccccc21, the growth is reported as 1.2% (active).
With CCCCCCCCCCCCCCCCNC(=O)OC(C)C the growth was 81.7%.
With Cc1ccc2nc(Cl)cc(=O)n2c1 the growth was 102%.
In the case of CC1CCC(C)N(C)C1 (stereo not drawn), the growth is reported as 99.7%.
CCc1cnc(=S)n(-c2ccccc2)c1 showed a growth of 109%.
CC(=O)Nc1nc(N)nc(NC(C)=O)c1N=O was tested, and the growth was 109%.
Molecule COc1cc(C2CC(c3ccc4c(c3)OCO4)=NN2C(C)=O)cc(OC)c1OC (stereo not drawn) has a growth of 46.2%.
In the case of O=C(c1ccccc1)C1OC1c1ccc([N+](=O)[O-])cc1 (stereo not drawn), the growth is reported as 71.4%.
COc1ccc2c(c1)C(c1cc(OC)c3c(c1)OCO3)C1=C(COC1=O)N2 (stereo not drawn) gave a growth of 46.7%.
With CC(=O)Nc1scc[n+]1Cc1ccccc1 the growth was 114%.
C=C1CCC2C3(C)COC(c4ccccc4)OC3CCC2(C)C1/C=C/C1=CCOC1=O (stereo not drawn) showed a growth of 58.8%.
Work on CCN(CC)CCOc1ccc(Cl)c(C)c1 yielded a growth of 104%.
O=C(Oc1ccccc1[N+](=O)[O-])C1CCCN1C(=O)OCc1ccccc1 (stereo not drawn) was tested, and the growth was 109%.
In the case of CC(=O)Nc1ccc(S(=O)(=O)n2ccc(-c3ccc4c(c3)CCC(C)(C)O4)n2)cc1, the growth is reported as 62.4%.
CC(C)(C)OC(=O)NCCc1ccc(N=C=S)cc1 showed a growth of 54.8%.
For COc1cc(C2CC(c3ccc4c(c3)OCO4)=NN2C=O)cc(OC)c1OC (stereo not drawn), the growth was 40.9%.
Work on O=C1CCCCC1(c1ccccc1)c1ccccc1 yielded a growth of 99.7%.
For Nc1nc(=O)c2ccccc2s1, the growth was 97.2%.
For CN1C=CN(Cc2ccc(-c3ccccn3)nc2)[CH-]1.CN1C=CN(Cc2ccc(-c3ccccn3)nc2)[CH-]1.[Au+3], the growth was 30.7%.
In the case of COC(OC)c1ccccc1, the growth is reported as 107%.
C=C[C@@H]1C[C@H](O)Cc2cc(F)ccc2N1 gave a growth of 99.1%.
CN(C)c1ncnc2c1ccn2C1OC(CO)C(O)C1O (stereo not drawn) was tested, and the growth was 93.4%.
Work on NC1=NN(O)C2=CC([N+](=O)[O-])C=CC2=N1 (stereo not drawn) yielded a growth of 122%.
For O=C([O][Sn]([O]C(=O)c1ccccn1)([c]1ccccc1)[c]1ccccc1)c1ccccn1, the growth was 83%.
C=C(C)[C@@H]1C[C@H](O)Cc2cc(F)ccc2N1 was tested, and the growth was 95.6%.
With CNC(=S)NNC(=O)C1CC1 the growth was 111%.
With CCOC(=O)C1CCNC(=O)C1=O (stereo not drawn) the growth was 101%.
For COc1ccc(CNCCCN2C(=O)c3ccc4c5c(ccc(c35)C2=O)C(=O)N(CCCNCCCCNCCCN)C4=O)c(OC)c1OC, the growth was 1.36% (active).
For Cc1ccc(S(=O)(=O)C2=C3C(=C(c4ccccc4)c4ccccc43)CN(S(=O)(=O)c3ccc(C)cc3)C2)cc1, the growth was 36.9%.
In the case of COc1cc2c(c(OC)c1OC)-c1ccc(N)c(=O)cc1[C@@H](NC(C)=O)CC2, the growth is reported as 30.8%.

These molecules were tested on LOX IMVI melanoma in the same assay as above. Conditions: 10 µM unless noted.
CC(C)(C)OC(=O)NC(CSCc1ccccc1)C(=O)ON1C(=O)CCC1=O (stereo not drawn) gave a growth of 104%.
In the case of Nc1cccc(Cl)c1N, the growth is reported as 86.6%.
C/C(=C\c1ccc(OCC(=O)O)c(Cl)c1Cl)[N+](=O)[O-] showed a growth of 92.1%.
With CCOC(=O)C1=C(C)NC(C)=C(C(=O)OCC)C1(C)C the growth was 104%.
For N#C/C(=C1C=C/C(=N/O)C(Cl)=C/1)c1ccc(Cl)cc1, the growth was 7.65% (active).
CCC(C)/C(=C\C#N)NCCCN/C(=C/C#N)C(C)CC (stereo not drawn) was tested, and the growth was 93.7%.
Molecule Cn1ncc2c(Sc3ccc(Cl)cc3)ncnc21 has a growth of 78.3%.
CC1(c2ccc(Cl)cc2)OC(=O)CC(=O)O1 gave a growth of 106%.
Work on O=C1C(Cl)=C(Nc2ccccn2)C(=O)c2ccccc21 yielded a growth of 14.5%.
In the case of CCCCCCCCCCCCCCCCNC(=O)OC(C)C, the growth is reported as -2.25% (active).
Molecule Cc1ccc2nc(Cl)cc(=O)n2c1 has a growth of 112%.
Work on CC1CCC(C)N(C)C1 (stereo not drawn) yielded a growth of 95.9%.
With CCc1cnc(=S)n(-c2ccccc2)c1 the growth was 95.4%.
For CC(=O)Nc1nc(N)nc(NC(C)=O)c1N=O, the growth was 94.3%.
Molecule COc1cc(C2CC(c3ccc4c(c3)OCO4)=NN2C(C)=O)cc(OC)c1OC (stereo not drawn) has a growth of 35.7%.
O=C(c1ccccc1)C1OC1c1ccc([N+](=O)[O-])cc1 (stereo not drawn) showed a growth of 29%.
Molecule COc1ccc2c(c1)C(c1cc(OC)c3c(c1)OCO3)C1=C(COC1=O)N2 (stereo not drawn) has a growth of 20.1%.
For CC(=O)Nc1scc[n+]1Cc1ccccc1, the growth was 87.9%.
Molecule CCN(CC)CCOc1ccc(Cl)c(C)c1 has a growth of 101%.
Work on O=C(Oc1ccccc1[N+](=O)[O-])C1CCCN1C(=O)OCc1ccccc1 (stereo not drawn) yielded a growth of 84.2%.
For CC(=O)Nc1ccc(S(=O)(=O)n2ccc(-c3ccc4c(c3)CCC(C)(C)O4)n2)cc1, the growth was 64.1%.
With CC(C)(C)OC(=O)NCCc1ccc(N=C=S)cc1 the growth was 56%.
Molecule O=C1CCCCC1(c1ccccc1)c1ccccc1 has a growth of 94%.
For Nc1nc(=O)c2ccccc2s1, the growth was 104%.
CN1C=CN(Cc2ccc(-c3ccccn3)nc2)[CH-]1.CN1C=CN(Cc2ccc(-c3ccccn3)nc2)[CH-]1.[Au+3] showed a growth of 32.4%.
Molecule COC(OC)c1ccccc1 has a growth of 88.2%.
C=C[C@@H]1C[C@H](O)Cc2cc(F)ccc2N1 was tested, and the growth was 94.2%.
NC1=NN(O)C2=CC([N+](=O)[O-])C=CC2=N1 (stereo not drawn) was tested, and the growth was 83.7%.
O=C([O][Sn]([O]C(=O)c1ccccn1)([c]1ccccc1)[c]1ccccc1)c1ccccn1 gave a growth of 50.6%.
CNC(=S)NNC(=O)C1CC1 was tested, and the growth was 99.9%.
With CCOC(=O)C1CCNC(=O)C1=O (stereo not drawn) the growth was 97.8%.
With COc1ccc(CNCCCN2C(=O)c3ccc4c5c(ccc(c35)C2=O)C(=O)N(CCCNCCCCNCCCN)C4=O)c(OC)c1OC the growth was 6.59% (active).
Cc1ccc(S(=O)(=O)C2=C3C(=C(c4ccccc4)c4ccccc43)CN(S(=O)(=O)c3ccc(C)cc3)C2)cc1 was tested, and the growth was -76.5% (active).
With COc1cc2c(c(OC)c1OC)-c1ccc(N)c(=O)cc1[C@@H](NC(C)=O)CC2 the growth was 25%.
